Experimental data taken from PubChem BioAssay (NCATS).
Records with an inconclusive call do not appear. Calls of active or inactive are those of the source. Unless noted, calls come from the whole dose curve; as a rule, active = well fitted curve in either direction with a large enough effect (not every such curve was filed as active); inconclusive = small, poorly fitted or top-dose-only effect, or another doubt; inactive = flat fitted curve, though single readings scatter.

Experiments:
[1] = AP1 Signaling Pathway (AID 357); conditions: ME-180 (cervical carcinoma) AP-1-bla reporter, EGF-induced, beta-lactamase ratio, 5 h; at 17.2 µM (top of the series) unless noted;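 note: ME-180 reporter cells stimulated with EGF at its EC50 level; % is set by controls: 0 for no effect and ±100 for the full control effect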
Summary of the method: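 In this screen, ME-180 cells in Opti-MEM with 0.5% dialyzed FBS received EC50 EGF and compound titrations for 5 h. AP-1 reporter beta-lactamase was detected via CCF4 ratio, giving AC50 for positive and negative modulators.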

[2] = NFAT Signaling Pathway (AID 444); conditions: Jurkat NFAT-bla M1, carbachol, beta-lactamase ratio, 5 h;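 note: carbachol stimulus at about its EC50 of 1 µM final; % is set by controls: 0 for no effect and ±100 for the full control effect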
Summary of the method: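 Jurkat cells with NFAT-driven β-lactamase reporter and co-expressed M1 receptor, stimulated with carbachol (final 1 uM, ~EC50), compound titration, 5 h at 37 °C. CCF4 loaded 1 h at RT; 460/530 nm ratio gave %activity and AC50.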

[3] = Stat Signaling Pathway (AID 446);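 note: ME-180 cervical cancer cells given 40 pM IL-6 alongside compound; SIE-controlled beta-lactamase reporter measured as 460/530 nm FRET emission ratio; % is set by controls: 0 for no effect and ±100 for the full control effect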
Summary of the method: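 FRET read-out (405 nm excitation, 460/530 nm emission) of a beta-lactamase reporter under a STAT-inducible element in ME-180 cervical carcinoma cells. Cells with compound receive 40 pM IL-6 for 5 h. Values are normalised to AC90 stimulation and AC90 JAK-inhibitor controls.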

[4] = molecular target: Glucocorticoid receptor (Homo sapiens) (UniProt P04150); assay: GR-GFP Redistribution (AID 450;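 active = compounds whose dose series gives a full or clear partial fitted curve of increased nuclear translocation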; note: potency is the fitted concentration of half-maximal effect); conditions: U2OS GR-GFP nuclear translocation, laser cytometry, 2 h
Glucocorticoid receptor (Homo sapiens), sequence (P04150 whole entry, looked up, the tested form may be a part): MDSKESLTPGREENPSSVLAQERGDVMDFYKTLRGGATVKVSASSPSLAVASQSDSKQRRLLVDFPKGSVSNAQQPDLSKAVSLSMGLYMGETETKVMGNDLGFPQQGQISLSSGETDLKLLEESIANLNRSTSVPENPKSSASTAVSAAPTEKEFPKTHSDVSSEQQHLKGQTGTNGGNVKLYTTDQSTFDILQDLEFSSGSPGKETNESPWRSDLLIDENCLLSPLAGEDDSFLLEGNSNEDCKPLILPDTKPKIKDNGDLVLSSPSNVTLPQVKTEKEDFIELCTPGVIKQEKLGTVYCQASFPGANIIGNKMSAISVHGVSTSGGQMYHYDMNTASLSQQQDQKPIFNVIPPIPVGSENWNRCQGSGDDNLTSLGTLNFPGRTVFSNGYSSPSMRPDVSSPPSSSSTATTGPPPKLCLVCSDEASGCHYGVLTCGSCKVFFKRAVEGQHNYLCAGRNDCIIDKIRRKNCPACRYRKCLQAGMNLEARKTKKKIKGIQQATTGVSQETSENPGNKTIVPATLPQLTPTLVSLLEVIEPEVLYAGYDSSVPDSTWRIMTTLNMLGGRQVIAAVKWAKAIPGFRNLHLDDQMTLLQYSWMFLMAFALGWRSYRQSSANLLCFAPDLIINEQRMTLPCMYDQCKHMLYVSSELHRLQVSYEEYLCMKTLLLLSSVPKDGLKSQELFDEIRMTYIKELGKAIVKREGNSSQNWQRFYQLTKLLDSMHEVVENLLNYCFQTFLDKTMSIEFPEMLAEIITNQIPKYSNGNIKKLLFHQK

[5] = molecular target: Cytochrome P450 1A2 (Homo sapiens) (UniProt P05177); assay: p450-cyp1a2 (AID 410; calls by dose curve; note: potency is the fitted concentration of half-maximal effect;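 for activity change, negative = inhibition: -100% = full effect of reference inhibitor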)
Cytochrome P450 1A2 (Homo sapiens), sequence (P05177 whole entry, looked up): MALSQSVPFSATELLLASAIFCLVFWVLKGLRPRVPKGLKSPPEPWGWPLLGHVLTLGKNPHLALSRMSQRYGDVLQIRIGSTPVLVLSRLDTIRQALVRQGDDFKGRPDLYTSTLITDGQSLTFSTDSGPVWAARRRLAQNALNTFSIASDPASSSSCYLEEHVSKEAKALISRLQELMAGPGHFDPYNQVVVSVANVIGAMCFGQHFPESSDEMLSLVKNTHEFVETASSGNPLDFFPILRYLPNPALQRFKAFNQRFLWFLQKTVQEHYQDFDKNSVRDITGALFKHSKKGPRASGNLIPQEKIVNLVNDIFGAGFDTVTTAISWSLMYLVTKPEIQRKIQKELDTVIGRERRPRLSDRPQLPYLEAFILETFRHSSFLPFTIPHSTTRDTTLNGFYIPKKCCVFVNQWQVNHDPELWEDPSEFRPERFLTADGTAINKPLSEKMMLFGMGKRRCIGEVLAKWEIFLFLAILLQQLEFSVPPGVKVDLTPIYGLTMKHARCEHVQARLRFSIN
Summary of the method: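 20nM CYP1A2, 100uM Luciferin-ME (=Km), 100mM KPO4; cpd 10 min RT; +NADPH regen, 60 min RT; stop/detect 20 min; luminescence. Normalized to furafylline 57 uM = full inhibition.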

[6] = molecular target: Glucocorticoid receptor (Homo sapiens) (UniProt P04150); assay: GR-EFC Redistribution (AID 451; calls by dose curve; note: potency is the fitted concentration of half-maximal effect); conditions: CHO-K1 GR-EFC translocation, beta-gal luminescence, 2 h
Summary of the method: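 CHO-K1 cells expressing nuclear EA and GR-ED fragments of b-gal; compounds titrated up to 46 uM final, 2 h at 37 C. GR nuclear translocation read as complemented b-gal luminescence after 1 h RT detection.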

[7] = molecular target: Mitogen-activated protein kinase 10 (Mus musculus) (UniProt Q61831); assay: JNK3 AlphaScreen Assay (AID 530);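 note: kinase came from lysate of stimulated human HepG2 cells; signal reports phosphorylation of biotinylated GST-cJun 1-79 at Ser73 with 10 µM ATP; % is set by controls: 0 for no effect and ±100 for the full control effect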
Summary of the method: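 HepG2 lysate (IL-1b/TNFa pre-activated) + biotin-GST-cJun 1-79 + anti-pSer73 cJun; cpd titration, 15 min RT; ATP 10 uM start; Tris pH 7.6, MgCl2, DTT, vanadate; beads in EDTA buffer; AlphaScreen.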

[8] = molecular target: Lysosomal acid glucosylceramidase (Homo sapiens) (UniProt P04062); assay: Glucocerebrosidase-p2 (AID 348; in the data active = potency below about 10 µM; note: potency is the fitted concentration of half-maximal effect); conditions: purified GBA, blue fluorogenic substrate, 40 min
Lysosomal acid glucosylceramidase (Homo sapiens), sequence (P04062 whole entry, looked up): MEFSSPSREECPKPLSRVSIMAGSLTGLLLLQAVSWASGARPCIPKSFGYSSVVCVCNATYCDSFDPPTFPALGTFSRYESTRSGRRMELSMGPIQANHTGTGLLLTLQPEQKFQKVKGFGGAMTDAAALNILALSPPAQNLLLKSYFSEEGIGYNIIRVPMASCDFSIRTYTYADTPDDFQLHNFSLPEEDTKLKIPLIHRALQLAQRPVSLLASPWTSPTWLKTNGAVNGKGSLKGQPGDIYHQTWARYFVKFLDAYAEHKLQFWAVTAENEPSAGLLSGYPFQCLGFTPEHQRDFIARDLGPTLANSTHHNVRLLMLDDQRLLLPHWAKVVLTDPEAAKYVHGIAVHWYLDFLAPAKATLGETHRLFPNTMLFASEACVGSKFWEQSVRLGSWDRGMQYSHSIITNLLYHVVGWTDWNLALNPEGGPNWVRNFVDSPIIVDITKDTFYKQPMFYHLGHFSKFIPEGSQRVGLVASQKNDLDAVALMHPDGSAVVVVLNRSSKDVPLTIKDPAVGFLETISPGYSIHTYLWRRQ
Summary of the method: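 Normal human glucocerebrosidase (0.2 nM) with blue fluorogenic substrate (80 uM final) in citrate/phosphate pH 5.9 with 10mM sodium taurocholate, 0.01% tween-20; 40 min RT, NaOH/glycine stop; fluorescence Ex 365/Em 440; AC50 from a titration from 0.6 nM upwards.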

O=C(O)c1ccccc1S
inactive: activity change, negative = inhibition [1] -3.14% | activity change, negative = inhibition ([2]; at 17.2 µM (top of the series)) 24.8% | outcome [3] | Potency [4] > 20.6 µM

CCOC(=O)NNc1nncc2ccccc12
inactive: activity change, negative = inhibition [1] -6.72% | activity change, negative = inhibition ([2]; at 17.2 µM (top of the series)) 1.79% | outcome [3] | Potency [4] > 20.6 µM | Potency [6] > 20.6 µM | outcome [7]
active: Potency [5] 5.01 µM

O=C(O)/C=C(\CC(=O)O)C(=O)O
inactive: Potency [8] > 11.4 µM | activity change, negative = inhibition [1] 3.65% [at 7.69 µM] | Potency [5] | activity change, negative = inhibition ([2]; at 7.69 µM (top of the series)) 26.4% | outcome [3] | activity change, negative = inhibition [7] 4.55% [at 11.4 µM]

C[C@H]1C[C@@H]2[C@H]([C@@H](O)C[C@@]3(C)[C@H]2CC[C@]3(O)C(=O)CO)[C@@]2(C)C=CC(=O)C=C12
inactive: activity change, negative = inhibition [1] 4.57% | activity change, negative = inhibition ([2]; at 17.2 µM (top of the series)) 17.5% | outcome [3]

CC(NCCC(c1ccccc1)c1ccccc1)c1ccccc1 (stereo not drawn)
inactive: activity change, negative = inhibition [1] 12.2% | outcome [3] | Potency [4] > 20.6 µM

Cc1ncc(CO)c(CO)c1O
inactive: activity change, negative = inhibition [1] -2.02% | Potency [5] | outcome [3] | outcome [7]

CCCC(=O)O[C@]1(C(=O)CCl)[C@@H](C)C[C@H]2[C@@H]3CCC4=CC(=O)C=C[C@]4(C)[C@@]3(F)C(=O)C[C@@]21C
active: Potency [4] < 5.9e-06 µM
inactive: activity change, negative = inhibition [1] 2.19% | outcome [3]

Brc1ccc([C@H]2CN3CCSC3=N2)cc1
active: Potency [5] 15.8 µM
inactive: activity change, negative = inhibition [1] 10.4% [at 38 µM] | activity change, negative = inhibition ([2]; at 38 µM (top of the series)) -10.1% | outcome [3] | Potency [4] > 46 µM | Potency [6] > 46 µM | outcome [7]

CN(C)c1cc2c(Nc3ccc4c(cnn4Cc4ccccc4)c3)ncnc2cn1
inactive: Potency [4] > 46 µM | Potency [6] > 46 µM | outcome [7]
active: activity change, negative = inhibition [1] -107% [at 38 µM] | Potency [5] 7.94 µM

O=C1NC(c2cccc([N+](=O)[O-])c2)=CCN1c1ccccc1O
inactive: activity change, negative = inhibition [1] -12.2% [at 38 µM] | activity change, negative = inhibition ([2]; at 38 µM (top of the series)) 4.96% | outcome [3] | Potency [4] > 46 µM | Potency [6] > 46 µM | outcome [7]
